Results with a measured potency or affinity are listed apart.

One experiment deals with Klebsiella pneumoniae. The note with it: Concentration 32 ug.mL-1;; ASSAY_TEST Inhibition of Bacterial Growth; detection method Absorption (OD600); MEDIA CAMHB; plate type 384well; NBS; CORNING #3640; time 18 hr.
Another experiment has as its system Candida albicans. As to conditions: Concentration 32 ug.mL-1; ASSAY_TEST Inhibition of Fungal Growth; detection method Absorption (OD530).
A further experiment relates to Cryptococcus neoformans. The note with it: Concentration 32 ug.mL-1; ASSAY_TEST Inhibition of Fungal Growth; detection method Resazurin; Absorption (OD600-OD570); plate type 384well; NBS; CORNING #3640. (The colour change of resazurin is a common sign of viable cells or microbes.)

As to `CCOC(=O)c1ccccc1NC(=O)CSc1nc2ccccc2n2c(C(C)C)nnc12`, the Inhibition in the experiment on Klebsiella pneumoniae is 12.78%; with Candida albicans, 1.73%; with Cryptococcus neoformans, -19.92%.
In the same order, the values of `CSc1cccc(NC(=O)Cn2nc3c(N4CCCC(C)C4)nccn3c2=O)c1` (centres undefined) are 8.54%, 6.43% and -37.15%.
For `COc1cccc(-n2ccn3c(SCc4ccc(F)cc4)nnc3c2=O)c1`, in that order: 3.28%, 1.89% and -13.93%.
In the same order, the values of `COc1cc(NC(=O)CSc2nnc3c(=O)n(-c4ccccc4)ccn23)cc(OC)c1` are 17.43%, 0.46% and -23.26%.
On to `COc1ccc(-c2cc3c4nn(CC(=O)Nc5cc(C)cc(C)c5)c(=O)n4ccn3n2)cc1`, for which the Inhibition with Klebsiella pneumoniae is 9.4%; in the experiment with Candida albicans, 2.5%; in the experiment with Cryptococcus neoformans, -4.71%.
For `COc1ccc(NC(=O)C(C)Sc2nnc3c(=O)n(-c4ccccc4)ccn23)cc1` (centres undefined), in that order: 12.19%, 1.79% and -7.55%.
For `Cc1ccc(Cl)cc1N1CCN(C(=O)CCc2nnc3c4cc(-c5ccccc5)nn4ccn23)CC1`, in that order: 5.47%, 0.3% and -6.62%.
In the same order, the values of `Cc1ccc(Oc2nccn3c(=O)n(CC(=O)Nc4cccc(Cl)c4)nc23)cc1` are 2.02%, 5.47% and -14.56%.
Consider `O=C(Cn1nc2c(Oc3ccccc3)nccn2c1=O)Nc1cc(F)ccc1F`, for which the Inhibition is recorded as -4.08% in the experiment with Klebsiella pneumoniae, -0.69% in the experiment with Candida albicans and -9.47% in the experiment on Cryptococcus neoformans.
Regarding `Cc1cccc(Oc2nccn3c(=O)n(CC(=O)NCCCc4ccccc4)nc23)c1C`, the Inhibition in the experiment on Klebsiella pneumoniae is 15.41%; in the experiment on Candida albicans, 0.59%; in the experiment on Cryptococcus neoformans it was -6.84%.
In the same order, the values of `O=C(Cn1nc2c(Sc3ccccc3)nccn2c1=O)Nc1ccc2c(c1)OCO2` are 1.19%, 12.77% and -5.13%.
As for `Cc1nnc2c(=O)n(CC(=O)Nc3ccc(Cl)cc3F)c3ccccc3n12`, the Inhibition was 7.95% in the experiment with Klebsiella pneumoniae, 0.4% in the experiment with Candida albicans and -18.26% with Cryptococcus neoformans.
For `CCOc1ccc(-n2ccn3c(SCC(N)=O)nnc3c2=O)cc1`, in that order: 16.24%, 1.43% and -5.27%.
For `COc1ccc(CNC(=O)CSc2nnc3c4cc(-c5ccc(C)cc5)nn4ccn23)cc1`, in that order: 9.18%, 1.16% and -27.11%.
For `Cc1cccc(N(Cc2cccc(Cl)c2)S(=O)(=O)c2cccn3c(C)nnc23)c1`, in that order: 4.74%, 3% and -4.93%.
Consider `N#Cc1ccc(NC(=O)CSc2nnc3c4cc(-c5ccc(F)cc5)nn4ccn23)cc1`, for which the figures for the Inhibition with Klebsiella pneumoniae, with Candida albicans and with Cryptococcus neoformans were 11.54%, 18.84% and -16.45%, respectively.
For `O=C(Cn1nc2n(Cc3ccc(F)cc3)c(=O)c3ccccc3n2c1=O)Nc1ccc2c(c1)OCO2`, the Inhibition in the experiment on Klebsiella pneumoniae is listed as 8.5%; in the experiment with Candida albicans, 5.19%; with Cryptococcus neoformans it was -6.14%.
With `COc1ccc(CNC(=O)Cn2nc3c(SCc4ccc(Cl)cc4)nccn3c2=O)cc1`, the Inhibition in the experiment on Klebsiella pneumoniae is given as 2.51%; in the experiment with Candida albicans, 1.91%; in the experiment on Cryptococcus neoformans, -11.5%.
For `Cc1ccc(NC(=O)Cn2nc3c(SCc4ccc(Cl)cc4)nccn3c2=O)c(C)c1`, in that order: 13.7%, 0.54% and -21.97%.
For `Cc1ccc(Sc2nccn3c(=O)n(CC(=O)Nc4ccc(C)c(Cl)c4)nc23)c(C)c1`, in that order: 10.52%, -2.58% and -26.74%.
In the same order, the values of `Cc1cccc(N(C)C(=O)Cn2nc3cc(C)nc(Nc4ccc(F)c(C)c4)n3c2=O)c1` are 4.58%, 2.18% and -4.41%.
Consider `Cc1ccc(NC(=O)Cn2nc3ccc(SC(C)(C)C)nn3c2=O)cc1C`, for which the Inhibition in the experiment on Klebsiella pneumoniae was 8.45%; with Candida albicans it was 5.53%; with Cryptococcus neoformans, -7.37%.
For `O=C(CSc1nc2ccccc2n2cnnc12)Nc1ccc2c(c1)OCCO2`, in that order: 4.35%, 2.01% and -3.4%.
In the same order, the values of `CCc1ccccc1Sc1nccn2c(=O)n(CC(=O)Nc3cc(Cl)c(OC)cc3OC)nc12` are -2.45%, 17.44% and -4.37%.
In the same order, the values of `Cc1ccccc1Oc1nccn2c(=O)n(CC(=O)Nc3cc(Cl)ccc3Cl)nc12` are 4.89%, 2.23% and -9.52%.
With `CCOc1ccc(NC(=O)Cn2nc3c4c5c(sc4ncn3c2=O)CCCC5)cc1`, the Inhibition with Klebsiella pneumoniae is on record as 5.11%; in the experiment with Candida albicans, 2.52%; in the experiment with Cryptococcus neoformans it was -9.01%.
For `CCCCOc1ccc(-c2cc3c4nnc(SCC(=O)NCc5ccccc5)n4ccn3n2)cc1`, in that order: -0.43%, 3.39% and -8.72%.
As to `Cc1nnc2c(S(=O)(=O)N(Cc3cc(F)cc(F)c3)c3cccc(F)c3)cccn12`, the values for the Inhibition in the experiment on Klebsiella pneumoniae, with Candida albicans and in the experiment on Cryptococcus neoformans were 4.57%, 6.53% and -8.02%, respectively.

The term Inhibition denotes the drop in the measured response relative to a control, in per cent.

The values are drawn from ChEMBL document CHEMBL4513146, “CO-ADD screening of Karazin Kharkiv National University (Ukraine) compounds”.
